From PubChem BioAssay (Tox21)
Inconclusive results are not listed. Calls of active or inactive are those of the source. Unless noted, calls follow the shape of the full dose curve.

Assays:
[1] = Nuclear factor erythroid 2-related factor 2/antioxidant responsive element (Nrf2/ARE) small molecule agonists: qHTS cell viability counter screen in human keratinocytes (AID 1919968; active = well fitted curve in the direction sought with a large enough effect in the repeat runs; an effect the other way counts as inactive or inconclusive; also: nearly all actives have a fitted effect of over 55% in size)
Procedure, shortened: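 CellTiter-Fluor fluorescence, read 1 h after reagent, gave viability in the same wells as the ARE-luciferase assay. KeratinoSens cells (1,500/well) had 23 h compound exposure at 37 C/5% CO2 following 5 h plating.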

[2] = Nuclear factor erythroid 2-related factor 2/antioxidant responsive element (Nrf2/ARE) small molecule agonists: luciferase reporter gene qHTS assay in human keratinocytes (AID 1919969); also: nearly all actives have a fitted effect of over 35% in size
[3] = target: Gonadotropin-releasing hormone receptor (Homo sapiens) (UniProt P30968); assay: Human gonadotropin-releasing hormone receptor (GnRHR) small molecule agonists, calcium flux assay in GnRHR-HEK293 cells (AID 1920063); also: nearly all actives have a fitted effect of over 35% in size
Chain of Gonadotropin-releasing hormone receptor (Homo sapiens) (P30968 whole entry, looked up): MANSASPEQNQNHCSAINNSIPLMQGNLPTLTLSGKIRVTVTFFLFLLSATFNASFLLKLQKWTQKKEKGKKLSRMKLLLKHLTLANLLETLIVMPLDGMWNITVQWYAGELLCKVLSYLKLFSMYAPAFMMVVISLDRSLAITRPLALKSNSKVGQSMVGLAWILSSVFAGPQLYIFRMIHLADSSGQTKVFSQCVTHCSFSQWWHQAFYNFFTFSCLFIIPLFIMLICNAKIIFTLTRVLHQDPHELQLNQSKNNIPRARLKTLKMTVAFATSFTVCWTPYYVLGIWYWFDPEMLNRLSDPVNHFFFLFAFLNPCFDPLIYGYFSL
Procedure, shortened: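 Agonist mode: compounds at 15 concentrations, in triplicate, went onto calcium dye-loaded GnRHR-HEK293 cells. Intracellular calcium was then followed as 480/540 nm fluorescence at 1 s intervals over 3 min.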

[4] = target: KiSS-1 receptor (Homo sapiens) (UniProt Q969F8); assay: Human kisspeptin (KISS1R) small molecule agonists, calcium flux assay in KISS1R-HEK293 cells (AID 1920064; active = well fitted curve in the direction sought with a large enough effect in the repeat runs; an effect the other way counts as inactive or inconclusive)
Chain of KiSS-1 receptor (Homo sapiens) (Q969F8 whole entry, looked up): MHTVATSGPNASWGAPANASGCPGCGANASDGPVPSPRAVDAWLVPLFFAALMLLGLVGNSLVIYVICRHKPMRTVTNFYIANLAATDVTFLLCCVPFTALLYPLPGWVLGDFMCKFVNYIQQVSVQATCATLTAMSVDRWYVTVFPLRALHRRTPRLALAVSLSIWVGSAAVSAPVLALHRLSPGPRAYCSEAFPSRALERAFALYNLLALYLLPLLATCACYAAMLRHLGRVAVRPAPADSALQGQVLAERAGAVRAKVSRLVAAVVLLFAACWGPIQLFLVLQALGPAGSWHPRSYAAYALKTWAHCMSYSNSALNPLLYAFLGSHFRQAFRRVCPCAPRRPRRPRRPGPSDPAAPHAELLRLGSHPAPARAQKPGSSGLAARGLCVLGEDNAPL
Procedure, shortened: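 Agonist mode: intracellular calcium rise tracked at 1 s intervals over 3 min (480/540 nm) immediately after compound addition to dye-loaded KISS1R-HEK293 stable cells. Each compound tested at 15 concentrations in triplicate.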

[5] = G protein-coupled receptor (GPCR) small molecule agonists, calcium flux assay: HEK293 wild type cell line counter screen (AID 1920065)
Procedure, shortened: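 Calcium flux counter screen: compound added in agonist mode at 15 concentrations in triplicate to dye-loaded parental HEK293 cells. Fluorescence (480/540) read kinetically for 3 min; ATP served as positive control.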

[6] = p53 small molecule agonists, cell-based qHTS assay with human liver microsomes: qHTS cell viability counter screen (AID 1963579); also: nearly all actives have a fitted effect of over 45% in size
Procedure, shortened: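 Cytotoxicity counter screen: p53RE-bla, 4,000 cells/well; 5 h settle, 37 C/5% CO2; cpd + HLM 0.5 mg/mL + NADPH 0.5 mg/mL (final); 16 h, 37 C; CellTiter-Glo, 30 min RT, luminescence.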

[7] = p53 small molecule agonists, cell-based qHTS assay with rat liver microsomes: qHTS cell viability counter screen (AID 1963580); also: nearly all actives have a fitted effect of over 45% in size
Procedure, shortened: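 Counter screen for cytotoxicity under metabolic activation: rat liver microsomes and NADPH, 0.5 mg/mL final each, added with compounds to p53RE-bla HCT-116 cells; 16 h at 37 C, then ATP luminescence read.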

[8] = p53 small molecule agonists, cell-based qHTS assay: qHTS cell viability counter screen (AID 1963581); also: nearly all actives have a fitted effect of over 45% in size
Procedure, shortened: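 Counter screen read by CellTiter-Glo luminescence (ATP content, 30 min at room temperature), run in the same wells as the beta-lactamase reporter read. HCT-116 p53RE-bla cells saw compounds for 16 h at 37 C.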

[9] = target: 5-hydroxytryptamine receptor 2A (Homo sapiens) (UniProt P28223); assay: 5-hydroxytryptamine receptor 2A (HTR2A) small molecule agonists, cell-based qHTS assay (AID 1963587); also: nearly all actives have a fitted effect of over 30% in size
Chain of 5-hydroxytryptamine receptor 2A (Homo sapiens) (P28223 whole entry, looked up): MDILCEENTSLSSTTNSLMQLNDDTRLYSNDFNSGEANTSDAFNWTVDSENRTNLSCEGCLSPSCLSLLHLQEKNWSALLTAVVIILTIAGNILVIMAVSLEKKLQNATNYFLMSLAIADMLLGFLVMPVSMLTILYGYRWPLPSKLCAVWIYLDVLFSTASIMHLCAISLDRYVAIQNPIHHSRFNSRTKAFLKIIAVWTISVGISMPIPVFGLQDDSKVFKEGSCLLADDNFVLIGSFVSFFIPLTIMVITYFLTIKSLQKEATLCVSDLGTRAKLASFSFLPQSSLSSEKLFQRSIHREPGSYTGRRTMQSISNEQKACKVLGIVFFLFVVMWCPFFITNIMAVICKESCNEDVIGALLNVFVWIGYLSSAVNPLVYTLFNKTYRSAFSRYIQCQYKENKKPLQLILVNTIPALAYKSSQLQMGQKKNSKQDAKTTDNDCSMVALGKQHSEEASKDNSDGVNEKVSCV
Procedure, shortened: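 HTR2A-CHO cells, plated 18 h at 37 C/5% CO2, dye-loaded 1 h at 37 C; compounds in DMSO added by pin tool (agonist mode). Intracellular calcium flux read as kinetic fluorescence on FDSS over 2 min at 1 s intervals.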

[10] = target: Muscarinic acetylcholine receptor M1 (Homo sapiens) (UniProt P11229); assay: Cholinergic receptor muscarinic 1 (CHRM1) small molecule antagonists, cell-based qHTS assay (AID 1963588); also: nearly all actives have a fitted effect of over 40% in size
Chain of Muscarinic acetylcholine receptor M1 (Homo sapiens) (P11229 whole entry, looked up): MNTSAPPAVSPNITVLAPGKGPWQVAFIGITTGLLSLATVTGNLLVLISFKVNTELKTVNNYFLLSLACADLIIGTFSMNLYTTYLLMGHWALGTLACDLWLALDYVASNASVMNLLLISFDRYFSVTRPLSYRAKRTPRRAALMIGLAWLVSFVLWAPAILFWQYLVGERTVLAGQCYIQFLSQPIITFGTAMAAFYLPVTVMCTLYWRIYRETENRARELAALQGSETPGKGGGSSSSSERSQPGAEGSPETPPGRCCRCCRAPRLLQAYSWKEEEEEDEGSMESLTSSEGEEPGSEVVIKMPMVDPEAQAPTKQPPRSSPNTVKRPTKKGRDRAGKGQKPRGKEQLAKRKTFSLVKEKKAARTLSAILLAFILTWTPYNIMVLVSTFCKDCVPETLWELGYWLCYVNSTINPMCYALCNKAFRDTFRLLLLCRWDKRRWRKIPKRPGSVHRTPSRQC
Procedure, shortened: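 Compounds were tested at 15 concentrations in three independent runs. Dye-loaded CHRM1-CHO cells were exposed 5 min at room temperature before stimulation by acetylcholine added at 50nM. Intracellular calcium was read kinetically on FDSS for 3 min.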

[11] = target: Muscarinic acetylcholine receptor M1 (Homo sapiens) (UniProt P11229); assay: Cholinergic receptor muscarinic 1 (CHRM1) small molecule agonists, cell-based qHTS assay (AID 1963589); also: nearly all actives have a fitted effect of over 35% in size
Procedure, shortened: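 Agonist-mode calcium-flux screen: compounds at 15 concentrations, three independent runs, were pin-transferred onto dye-loaded human CHRM1-CHO cells. Fluorescence was then recorded kinetically every second over minutes.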

[12] = cAMP Responsive Elements (CRE) small molecule agonists, cell-based qHTS assay (AID 1963590)
Procedure, shortened: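 Agonist mode: compound added to CRE-bla HEK 293T cells (2,000/well, 18 h after plating) for 3 h at 37 C/5% CO2. Reporter activity detected via FRET beta-lactamase substrate, 2 h room-temperature loading.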

[13] = cAMP Responsive Elements (CRE) small molecule antagonists, cell-based qHTS assay (AID 1963591; active = well fitted inhibition curve with a large enough effect in the signal ratio in the repeat runs, not every such curve was filed as active; the % refers to the signal ratio)
Procedure, shortened: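 Antagonist mode: compounds are added alongside the adenylyl cyclase activator NKH477 (0.25 uM final) to CRE-bla HEK293T cells for 3 h. LiveBLAzer FRET substrate, 2 h at room temperature, reports bla expression.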

[14] = target: Beta-2 adrenergic receptor (Homo sapiens) (UniProt P07550); assay: Adrenergic beta2 receptor (ADRB2) small molecule antagonists, cell-based qHTS assay (AID 1963592); also: series mostly up to about 92 µM; nearly all actives have a fitted effect of over 50% in size
Chain of Beta-2 adrenergic receptor (Homo sapiens) (P07550 whole entry, looked up): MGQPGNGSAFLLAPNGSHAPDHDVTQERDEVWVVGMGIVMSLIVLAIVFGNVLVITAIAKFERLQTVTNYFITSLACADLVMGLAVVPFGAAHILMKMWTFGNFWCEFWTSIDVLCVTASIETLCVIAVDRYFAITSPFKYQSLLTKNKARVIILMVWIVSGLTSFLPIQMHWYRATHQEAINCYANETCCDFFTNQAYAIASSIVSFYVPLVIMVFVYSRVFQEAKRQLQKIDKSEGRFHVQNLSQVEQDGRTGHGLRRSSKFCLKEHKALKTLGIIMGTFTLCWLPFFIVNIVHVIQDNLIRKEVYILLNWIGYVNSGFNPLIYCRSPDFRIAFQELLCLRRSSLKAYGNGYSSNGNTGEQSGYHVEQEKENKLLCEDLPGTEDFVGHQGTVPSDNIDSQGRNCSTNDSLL
Procedure, shortened: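 Assay format: CHO-ADRB2 cells, 18-20hr seeding at 37C/5% CO2, then compound plus 1nM isoproterenol agonist mix for 0.5hr RT. Homogeneous time-resolved fluorescence cAMP detection after 1hr, expressed as 665/615 nm ratio.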

[15] = target: D(2) dopamine receptor (Homo sapiens) (UniProt P14416); assay: Dopamine D2 receptor (DRD2) small molecule agonists, cell-based qHTS assay (AID 1963594); also: nearly all actives have a fitted effect of over 35% in size
Chain of D(2) dopamine receptor (Homo sapiens) (P14416 whole entry, looked up): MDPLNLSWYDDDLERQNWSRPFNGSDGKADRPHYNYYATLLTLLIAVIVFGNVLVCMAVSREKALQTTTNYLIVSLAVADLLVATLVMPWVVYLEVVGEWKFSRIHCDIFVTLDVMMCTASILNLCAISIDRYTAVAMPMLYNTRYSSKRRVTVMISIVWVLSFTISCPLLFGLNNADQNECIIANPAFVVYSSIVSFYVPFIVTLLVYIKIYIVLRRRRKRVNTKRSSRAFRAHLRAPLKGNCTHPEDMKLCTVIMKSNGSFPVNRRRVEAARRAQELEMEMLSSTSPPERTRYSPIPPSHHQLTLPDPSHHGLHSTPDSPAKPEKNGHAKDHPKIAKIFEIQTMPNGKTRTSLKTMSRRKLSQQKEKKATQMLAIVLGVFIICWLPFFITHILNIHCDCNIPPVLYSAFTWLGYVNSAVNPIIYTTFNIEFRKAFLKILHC
Procedure, shortened: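 HEK293 cells stably expressing DRD2 were cultured 24 h at 37 C, then given Ro20-1724 (0.1 mM final) and compounds for 10 min at room temperature. NKH477 (200nM) was then added for 30 min. cAMP was read by HTRF.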

[16] = target: D(2) dopamine receptor (Homo sapiens) (UniProt P14416); assay: Dopamine D2 receptor (DRD2) small molecule antagonists, cell-based qHTS assay (AID 1963595; active = well fitted inhibition curve with a large enough effect in the signal ratio in the repeat runs, with a control signal flat; the % refers to the signal ratio)
Procedure, shortened: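 In this cell-based antagonist screen, compounds act for 10 min at room temperature before a 30 min challenge with 12 nM quinpirole and 200 nM NKH477. cAMP is quantified by HTRF competition in DRD2-HEK293 cells containing 0.1 mM Ro20-1724.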

[17] = target: 5-hydroxytryptamine receptor 2A (Homo sapiens) (UniProt P28223); assay: 5-hydroxytryptamine receptor 2A (HTR2A) small molecule antagonists, cell-based qHTS assay (AID 1963586); also: nearly all actives have a fitted effect of over 45% in size
Procedure, shortened: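 CHO cells stably expressing human HTR2A were plated for 18 h at 37 C, then loaded with calcium dye for 1 h. Compounds were preincubated 5 min at room temperature before DOI (4 nM solution) was added. Kinetic fluorescence was read for 3 min.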

[18] = target: Beta-2 adrenergic receptor (Homo sapiens) (UniProt P07550); assay: Adrenergic beta2 receptor (ADRB2) small molecule agonists, cell-based qHTS assay (AID 1963593);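 also: CHO cells stably overexpressing human ADRB2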
Procedure, shortened: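 CHO cells stably over-expressing ADRB2 were plated overnight at 37C, then dosed with compounds plus a stimulation mix containing 100uM IBMX and 25uM Ro-20-1724 for 0.5hr at room temperature. cAMP was measured by HTRF competition, 1hr.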
% is scaled to controls: 0 for no effect and ±100 for the full control effect.

NC(N)=NCCC[C@H](N)C(=O)O
inactive: activity change, negative = cytotoxicity [1] -4.64% [at 8.39 µM] | activity, positive = activation [2] -5.37% [at 8.39 µM] | activity change [3] 0.97% [at 5.22 µM, active compounds read high] | activation [4] -0.0198% [at 6.97 µM] | activation [5] 2.23% [at 5.23 µM] | activity change, negative = cytotoxicity [6] -0.294% [at 5.99 µM] | activity change, negative = cytotoxicity [7] 1.88% [at 5.99 µM] | activity change, negative = cytotoxicity [8] -8.01% [at 5.99 µM] | activation [9] 2.81% [at 7.02 µM] | activity, negative = inhibition [10] -1.41% [at 5.58 µM] | activation [11] -0.347% [at 6.97 µM] | activation [12] 4.27% [at 8.39 µM] | activity change, negative = inhibition [13] -3.28% [at 8.39 µM] | activity change, negative = inhibition [14] 0.0181% [at 8.39 µM] | activation [15] -13.5% [at 8.39 µM] | activity change, negative = inhibition [16] 5.33% [at 8.38 µM]

Cc1nc2ccccc2c(=O)o1
inactive: Potency [1] | Potency [2] | Potency [3] | Potency [4] | Potency [5] | Potency [6] | Potency [7] | Potency [8] | Potency [9] | Potency [10] | Potency [11] | Potency [12] | Potency [13] | Potency [14] | Potency [15] | Potency [16]

CC/C=C/CCCCCCCCCCOC(C)=O
inactive: Potency [1] | Potency [2] | Potency [3] | Potency [4] | Potency [5] | Potency [6] | Potency [7] | Potency [8] | Potency [17] | Potency [9] | Potency [12] | Potency [13] | Potency [14] | Potency [18] | Potency [16]

CC(=O)Nc1ccc(OCCOCCOc2ccc(NC(C)=O)cc2)cc1
inactive: Potency [1] | Potency [2] | Potency [3] | Potency [4] | Potency [5] | Potency [6] | Potency [7] | Potency [8] | Potency [9] | Potency [10] | Potency [11] | Potency [12] | Potency [13] | Potency [14] | Potency [18] | Potency [15]
